A short description of assay [1]: AP1 Signaling Pathway (AID 357).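 Note: ME-180 reporter cells stimulated with EGF at its EC50 level; % is set by controls: 0 for no effect and ±100 for the full control effect.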 Put shortly: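 In this screen, ME-180 cells in Opti-MEM with 0.5% dialyzed FBS received EC50 EGF and compound titrations for 5 h. AP-1 reporter beta-lactamase was detected via CCF4 ratio, giving AC50 for positive and negative modulators.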
Assay [2] addresses Cytochrome P450 1A2 (Homo sapiens) (UniProt P05177). Description: p450-cyp1a2 (AID 410; calls by dose curve; note: potency is the fitted concentration of half-maximal effect;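 for activity change, negative = inhibition: -100% = full effect of reference inhibitor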). Put shortly: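 Luminescent readout of luciferin formed from Luciferin-ME by human CYP1A2; data normalized against complete inhibition by 57 uM furafylline. Enzyme 20nM, substrate 100uM at Km, 100mM KPO4 buffer, 60 min reaction at room temperature.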
The nature of assay [3]: Stat Signaling Pathway (AID 446).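 Note: ME-180 cervical cancer cells given 40 pM IL-6 alongside compound; SIE-controlled beta-lactamase reporter measured as 460/530 nm FRET emission ratio; % is set by controls: 0 for no effect and ±100 for the full control effect.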 Put shortly:
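Reporter line: ME-180 cervical carcinoma, SIE-beta-lactamase. Treatment: compound with 40 pM IL-6, 5 hrs, 37 C, in low-serum OPTI-MEM with 10 mM HEPES pH 7.3. Detection: 460/530 nm fluorescence.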

Assay [4] addresses Glucocorticoid receptor (Homo sapiens) (UniProt P04150). In words: GR-GFP Redistribution (AID 450;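 active = compounds whose dose series gives a full or clear partial fitted curve of increased nuclear translocation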; note: potency is the fitted concentration of half-maximal effect). The following applies: U2OS GR-GFP nuclear translocation, laser cytometry, 2 h.
For assay [5] the target is unchanged. Description: GR-EFC Redistribution (AID 451; calls by dose curve; note: potency is the fitted concentration of half-maximal effect). The following applies: CHO-K1 GR-EFC translocation, beta-gal luminescence, 2 h. Put shortly: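 Translocation of GR-ED fusion to nuclear EA restores b-gal, read by luminescence after 1 h room-temperature detection. Engineered CHO-K1 biosensor cells, 1,000/well, exposed 2 h at 37 C to titrations up to 46 uM final.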

The target of assay [6] is Mitogen-activated protein kinase 10 (Mus musculus) (UniProt Q61831). In words: JNK3 AlphaScreen Assay (AID 530).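 Note: kinase came from lysate of stimulated human HepG2 cells; signal reports phosphorylation of biotinylated GST-cJun 1-79 at Ser73 with 10 µM ATP; % is set by controls: 0 for no effect and ±100 for the full control effect.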 Put shortly:
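Compound titrations were preincubated 15 minutes at room temperature with substrate, antibody and pre-activated JNK3-containing HepG2 lysate. Reactions were started with 10 uM ATP and stopped with EDTA-containing bead buffer for AlphaScreen detection.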
In general terms: Alpha assays give light when donor and acceptor beads are brought close together.

Assay [7] has as its target 3',5'-cyclic-AMP phosphodiesterase 4B (Homo sapiens) (UniProt Q07343). Description: qHTS Assay for Inhibitors of PDE-IV (AID 607; active = well fitted activation curve with a large enough effect in the main read-out, with a control signal flat, not every such curve was filed as active; note: % of control where 0% means no effect). Put shortly:
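Cell-based read-out of cAMP via a modified cyclic nucleotide-gated channel and membrane potential dye (535/590 nm) in HEK293 cells expressing PDE4 endogenously. Compounds tested up to 22.9 uM final; 100 uM RO 20-1724 reference.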
In general terms: Quantitative high-throughput screening tests each substance at several concentrations.

A short description of assay [8]: Cell Viability - BJ (AID 421; calls by dose curve;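 note: potency is the fitted concentration of half-maximal effect; cells exposed to compound for 40 hours at 37 °C before readout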). Conditions: BJ fibroblast viability, qHTS. The essentials: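 Cytotoxicity as drop in intracellular ATP (CellTiter-Glo, 20 min RT) after 40 hr compound exposure of BJ fibroblasts at 37 °C. Titrations scaled between DMSO and 100 uM tamoxifen, Hill-fitted for AC50.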
Assay [9] is described as follows: Cell Viability - Jurkat (AID 426;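 active = dose-dependent loss of cell ATP signal giving a full or clear fitted curve, ranked by lower potency value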; note: potency is the fitted concentration of half-maximal effect). The following applies: qHTS. Put shortly: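 qHTS, 1536-well; Jurkat E6-1, 5000 cells/well, complete medium; cpd 40 hr, 37 °C; CellTiter-Glo 20 min RT; luminescence. AC50 by Hill fit.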
The nature of assay [10]: Cell Viability - Hek293 (AID 427;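 active = compounds whose dose-response curve shows a full or clear partial loss of cell viability, called from curve shape rather than a numeric limit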;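 note: potency is the fitted concentration of half-maximal effect; cells exposed to compound for 40 hours at 37 °C before reading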). Conditions: qHTS. The essentials:
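Luminescent ATP content (CellTiter-Glo, 20 min at room temperature) was measured after a 40 hr, 37 °C compound exposure of HEK293 cells. AC50 values came from Hill-equation fits of qHTS concentration-response data normalized to DMSO and 100 uM tamoxifen.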

Assay [11] can be described thus: Cell Viability - HepG2 (AID 433; calls by dose curve;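 note: potency is the fitted concentration of half-maximal effect; potency for ATP loss meaning cytotoxicity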). Conditions: qHTS. The essentials: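 HepG2 hepatocellular carcinoma cells (1500/well) were treated with compounds for 40 h at 37 °C in complete medium; intracellular ATP was read by CellTiter-Glo luminescence. Data were normalized to DMSO and 100 uM tamoxifen, and AC50 came from Hill fits.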
Assay [12] is described as follows: Cell Viability - SK-N-SH (AID 435; calls by dose curve;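 note: potency is the fitted concentration of half-maximal effect; compound exposure lasted 40 h at 37 °C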). The following applies: SK-N-SH neuroblastoma cell viability qHTS. Put shortly: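 SK-N-SH human neuroblastoma cells (1500/well) were exposed to compounds in complete medium for 40 h at 37 °C, and intracellular ATP was then measured by CellTiter-Glo luminescence. AC50 was taken from Hill fits, normalized to DMSO and 100 uM tamoxifen.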

Assay [13] can be described thus: Cell Viability - HUV-EC-C (AID 542; active = well fitted curve in the direction sought with a large enough effect; an effect the other way counts as inactive or inconclusive; note: % is set by controls: 0 for no effect and ±100 for the full control effect; nearly all actives have a fitted effect of over 35% in size). The essentials:
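qHTS cytotoxicity: HUV-EC-C, 1000 cells/well, 5 hr settle, compound 40 hr 37 °C, CellTiter-Glo, luminescence. AC50 via Hill equation.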

A short description of assay [14]: Cell Viability - H-4-II-E (AID 543; active = well fitted curve in the direction sought with a large enough effect; an effect the other way counts as inactive or inconclusive; note: nearly all actives have a fitted effect of over 35% in size; note: potency is the fitted concentration of half-maximal effect). Put shortly:
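Luminescent ATP signal (CellTiter-Glo) served as the viability read-out, with cytotoxicity seen as a concentration-dependent ATP drop. Cells were treated for 40 hours in complete medium. AC50 values derive from Hill-equation modelling.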

Assay [15] in a line: Cell Viability - SH-SY5Y (AID 544; active = well fitted curve in the direction sought with a large enough effect; an effect the other way counts as inactive or inconclusive;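 note: 0% = DMSO alone and -100% = 100 µM tamoxifen; nearly all actives have a fitted effect of over 55% in size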). Put shortly: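 Luminescent ATP read-out (CellTiter-Glo) measures loss of viable SH-SY5Y neuroblastoma cells after 40 hr compound exposure at 37 °C. AC50 values derive from standard Hill modelling of qHTS concentration-response data.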
Assay [16] in a line: Cell Viability - Renal Proximal Tubule (AID 545; active = well fitted curve in the direction sought with a large enough effect; an effect the other way counts as inactive or inconclusive;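 note: 0% = DMSO only and -100% = 100 µM tamoxifen; nearly all actives have a fitted effect of over 40% in size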). Put shortly: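 Primary rat renal proximal tubule cells (1000/well) were treated with compounds for 40 hr at 37 °C in complete medium. Intracellular ATP was measured by CellTiter-Glo luminescence, and AC50 values came from Hill-equation fits of concentration-response data.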
Assay [17] in a line: Cell Viability - Mesenchymal (AID 546; active = well fitted curve in the direction sought with a large enough effect; an effect the other way counts as inactive or inconclusive;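 note: cells exposed to compound for 40 hours before reading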; note: potency is the fitted concentration of half-maximal effect;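 for activity change, negative = cytotoxicity: 0% = DMSO only and -100% = 100 µM tamoxifen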). Put shortly:
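AC50 values reflect the drop in intracellular ATP in a human kidney mesenchymal line derived from normal glomeruli. Treatment lasts 40 hr at 37 °C in complete medium, and the signal comes from CellTiter-Glo luminescence.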

Assay [18] can be described thus: Cell Viability - N2a (AID 540; active = well fitted curve in the direction sought with a large enough effect; an effect the other way counts as inactive or inconclusive;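 note: plate controls were DMSO alone for no effect and tamoxifen control for full effect; nearly all actives have a fitted effect of over 45% in size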). Conditions: N2a mouse neuroblastoma cell viability; activity change, negative = cytotoxicity: at 92.2 µM (top of the series). Put shortly: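 Luminescent ATP signal (CellTiter-Glo, 20 min at room temperature) served as the viability read-out after N2a cells were treated with compounds for 40 hours at 37 °C. Concentration-response data were fitted to the Hill equation for AC50.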

The nature of assay [19]: Cell Viability - NIH 3T3 (AID 541; active = well fitted curve in the direction sought with a large enough effect; an effect the other way counts as inactive or inconclusive;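 note: plate controls were DMSO alone for no effect and tamoxifen positive control for full effect; nearly all actives have a fitted effect of over 25% in size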). The essentials:
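Luminescent ATP signal (CellTiter-Glo) served as the viability read-out after NIH 3T3 cells were exposed to compounds over a concentration range for 40 hr at 37 °C. Hill-equation modelling of concentration-response data gave AC50.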

Assay [20] is described as follows: NFAT Signaling Pathway (AID 444).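 Note: carbachol stimulus at about its EC50 of 1 µM final; % is set by controls: 0 for no effect and ±100 for the full control effect.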 The following applies: Jurkat NFAT-bla M1, carbachol, beta-lactamase ratio, 5 h. Put shortly:
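Read-out: CCF4 FRET ratio (460 nm/530 nm) after 1 h RT dye loading, used for %activity and AC50 from titration series. Cells: Jurkat NFAT-β-lactamase/M1 line, treated with compound plus 1 uM carbachol for 5 h, 37 °C.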

The values below come from PubChem BioAssay (NCATS).

SMILES strings stand for the structures. Where “and” joins values, the source holds several entries; their conditions need not be identical. Equal entries are not always repeated. Values without a mark were called inactive. Results filed as inconclusive are left out. Calls of active or inactive are those of the source. Unless noted, calls come from the whole dose curve; as a rule, active = well fitted curve in either direction with a large enough effect (not every such curve was filed as active); inconclusive = small, poorly fitted or top-dose-only effect, or another doubt; inactive = flat fitted curve, though single readings scatter.

Chain of 3',5'-cyclic-AMP phosphodiesterase 4B (Homo sapiens) (Q07343 whole entry, looked up): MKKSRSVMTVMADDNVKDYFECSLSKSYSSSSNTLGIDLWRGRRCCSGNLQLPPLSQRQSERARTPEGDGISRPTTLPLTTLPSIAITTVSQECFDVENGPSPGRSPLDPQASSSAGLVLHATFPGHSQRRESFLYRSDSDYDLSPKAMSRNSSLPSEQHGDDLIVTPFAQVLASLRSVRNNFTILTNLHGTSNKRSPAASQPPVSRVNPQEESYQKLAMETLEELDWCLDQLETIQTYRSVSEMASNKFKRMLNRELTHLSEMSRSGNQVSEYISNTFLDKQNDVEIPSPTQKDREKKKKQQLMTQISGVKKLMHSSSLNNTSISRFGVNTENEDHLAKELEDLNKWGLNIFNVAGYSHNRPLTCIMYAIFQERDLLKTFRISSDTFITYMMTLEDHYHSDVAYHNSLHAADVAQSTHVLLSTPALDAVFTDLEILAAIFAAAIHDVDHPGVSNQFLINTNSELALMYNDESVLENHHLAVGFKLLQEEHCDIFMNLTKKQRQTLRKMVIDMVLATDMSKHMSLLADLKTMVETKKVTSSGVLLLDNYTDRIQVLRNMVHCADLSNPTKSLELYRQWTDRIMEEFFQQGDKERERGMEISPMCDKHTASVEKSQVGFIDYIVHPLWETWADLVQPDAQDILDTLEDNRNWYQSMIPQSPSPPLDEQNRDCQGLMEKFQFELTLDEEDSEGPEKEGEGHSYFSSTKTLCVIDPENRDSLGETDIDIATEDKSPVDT
Chain of Glucocorticoid receptor (Homo sapiens) (P04150 whole entry, looked up, the tested form may be a part): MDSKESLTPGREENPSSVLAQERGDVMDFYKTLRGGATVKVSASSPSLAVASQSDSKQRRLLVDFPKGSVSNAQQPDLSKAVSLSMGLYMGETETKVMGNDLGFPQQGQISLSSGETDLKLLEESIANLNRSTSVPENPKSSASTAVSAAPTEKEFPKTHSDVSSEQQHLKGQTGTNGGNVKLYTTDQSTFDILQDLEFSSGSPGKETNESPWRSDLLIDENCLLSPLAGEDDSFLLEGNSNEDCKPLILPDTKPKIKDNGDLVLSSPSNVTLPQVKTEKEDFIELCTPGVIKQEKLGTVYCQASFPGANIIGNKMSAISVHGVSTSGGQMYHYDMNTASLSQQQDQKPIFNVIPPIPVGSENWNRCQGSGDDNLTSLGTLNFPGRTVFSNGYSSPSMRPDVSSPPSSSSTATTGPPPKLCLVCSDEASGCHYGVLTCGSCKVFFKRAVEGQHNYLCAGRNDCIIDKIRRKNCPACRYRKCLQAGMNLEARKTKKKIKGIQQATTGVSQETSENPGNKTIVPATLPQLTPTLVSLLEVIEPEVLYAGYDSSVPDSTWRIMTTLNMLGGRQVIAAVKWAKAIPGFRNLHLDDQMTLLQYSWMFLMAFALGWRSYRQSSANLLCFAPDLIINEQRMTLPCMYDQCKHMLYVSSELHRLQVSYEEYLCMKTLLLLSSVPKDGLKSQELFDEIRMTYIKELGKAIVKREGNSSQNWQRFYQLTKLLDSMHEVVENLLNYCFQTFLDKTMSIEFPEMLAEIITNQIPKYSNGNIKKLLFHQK
Chain of Cytochrome P450 1A2 (Homo sapiens) (P05177 whole entry, looked up): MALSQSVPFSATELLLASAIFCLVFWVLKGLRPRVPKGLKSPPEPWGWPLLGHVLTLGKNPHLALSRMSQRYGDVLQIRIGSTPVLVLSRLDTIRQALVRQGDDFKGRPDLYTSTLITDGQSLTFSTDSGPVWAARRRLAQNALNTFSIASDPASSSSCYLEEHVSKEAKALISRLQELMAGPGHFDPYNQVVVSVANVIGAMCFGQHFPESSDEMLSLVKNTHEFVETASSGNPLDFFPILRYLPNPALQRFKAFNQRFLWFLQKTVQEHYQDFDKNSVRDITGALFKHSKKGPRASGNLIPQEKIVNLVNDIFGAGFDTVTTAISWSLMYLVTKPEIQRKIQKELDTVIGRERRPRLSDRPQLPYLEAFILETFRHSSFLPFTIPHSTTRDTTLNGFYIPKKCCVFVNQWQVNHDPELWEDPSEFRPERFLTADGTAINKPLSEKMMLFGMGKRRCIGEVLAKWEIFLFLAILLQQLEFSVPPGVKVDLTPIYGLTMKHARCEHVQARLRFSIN

`O=c1cc(N2CCOCC2)oc2c(-c3ccccc3)cccc12`: the compound was called inactive in assay [1], in assay [3] and in assay [7]. For the same compound, the Potency in assay [2] was 1.58 µM (active) and 200 nM (active); in [4], more than 46 µM; in [5] it was more than 46 µM. Further, the Potency result in assay [6] is “inactive”.

In the case of `Cc1cc2cc3c(C)cc(=O)oc3c(C)c2o1`, the result in [1] and in assay [7] was inactive. In addition, in assay [2], the Potency is 1 µM (active). For the same compound, the Potency result in assay [6] is “inactive”.

Take `CCc1nc(N)nc(N)c1-c1ccc(Cl)cc1`: the compound was called inactive in assay [1] and in assay [3]. For the same compound, the Potency in assay [2] is 10 µM (active); in [8] it was more than 92 µM; in assay [9], 3.02 µM (active); in assay [10], 1.64 µM (active); in [11], 1.05 µM (active); in assay [12], 25.6 µM (active). The Potency in [4] is more than 20.6 µM; in [5] it was more than 20.6 µM; in assay [14] it was 0.158 µM (active); in assay [17], 2 µM (active). The Potency entry in assay [6], in assay [13], in assay [15] and in assay [16] was “inactive” each time.

For `Nc1ccc(S(N)(=O)=O)cc1`, the call in [1], in assay [3] and in assay [7] was inactive. The Potency was more than 92 µM in [8]; more than 92 µM in assay [9]; more than 92 µM in [10]; more than 92 µM in assay [11]; more than 92 µM in assay [12]; more than 20.6 µM in assay [4]. Besides, in assay [5], the Potency is more than 20.6 µM. The Potency entry in assay [6], in assay [18], in [19], in assay [13], in assay [14] and in [15] was “inactive” each time. In addition, the Potency entry in [16] and in [17] was “inactive” in each case.

Regarding `c1ccc2[nH]c(-c3cscn3)nc2c1`, the call in assay [1], in [3] and in assay [7] was inactive. Also, the Potency in [2] is 0.126 µM (active); in assay [8], more than 92 µM; in [10], more than 92 µM; in [11], more than 92 µM; in assay [12] it was more than 92 µM; in [4] it was more than 20.6 µM. The Potency in assay [5] was more than 20.6 µM. Moreover, the Potency entry in assay [6], in [13], in assay [14], in assay [15], in assay [16] and in assay [17] was “inactive” in each case.

Take `Oc1ccc(-c2nc(-c3ccc(F)cc3)c(-c3ccncc3)[nH]2)cc1`: the outcome in assay [1], in assay [3] and in assay [7] was inactive. The Potency was 15.8 µM (active) in assay [2], more than 46 µM in assay [4] and more than 46 µM in assay [5].

As for `O=C(O)c1cccnc1Nc1cccc(C(F)(F)F)c1`, the call in assay [1], in [3] and in [7] was inactive. Besides, the Potency in assay [2] is 10 µM (active) and 5.01 µM (active); in [4], > 46 µM and > 20.6 µM; in assay [5], > 46 µM and > 20.6 µM. In assay [6], the Potency entry was “inactive”.

In the case of `Nc1nc(OCc2ccccc2)c2[nH]cnc2n1`, the outcome in assay [1], in assay [3] and in assay [7] was inactive. For the same compound, the Potency in assay [2] is 1 µM (active); in [4], more than 46 µM; in assay [5], more than 46 µM.

For the compound `COc1ccccc1N1CCN(CCN(C(=O)C2CCCCC2)c2ccccn2)CC1`, the result in assay [1], in assay [3] and in assay [7] was inactive. Further, the Potency result in assay [2] and in assay [6] was “inactive” throughout. In addition, in assay [20] (at 38 µM (top of the series)), the activity change, negative = inhibition is 3.68%. The Potency in assay [4] and in assay [5] was more than 46 µM each time.

With `CC(=O)Nc1ccc(O)cc1`, the result in [1] and in assay [3] was inactive. Besides, the Potency entry in assay [2], in assay [6], in [18], in assay [19], in assay [13] and in assay [14] was “inactive” in each case. For the same compound, the Potency entry in assay [15], in assay [16] and in [17] was “inactive” throughout. Besides, the Potency in assay [8], in assay [9], in assay [10], in [11] and in [12] was more than 92 µM each time.

`NNc1nncc2ccccc12`: the compound was classed as inactive in assay [1], in assay [3] and in assay [7]. The Potency is 3.16 µM (active) and 1 µM (active) in [2]; > 46 µM and > 20.6 µM in assay [4]; > 46 µM and > 20.6 µM in assay [5]. Besides, the Potency entry in assay [6] is “inactive”.

As to `CCOc1cc(CC(=O)N[C@@H](CC(C)C)c2ccccc2N2CCCCC2)ccc1C(=O)O`, the result in [1], in assay [3] and in [7] was inactive. For the same compound, the Potency result in [2] and in assay [6] was “inactive” throughout. In assay [20] (at 17.2 µM (top of the series)), the activity change, negative = inhibition was -1.28%. In addition, the Potency in [4] was 2.1 µM (active); in assay [5], more than 20.6 µM.
